# Measured values as given in the supplement of paper PMC7156485.
# ± gives the standard deviation of the averaged measurements.
# How the values were obtained:
# Conditions in all cases: concentration: 10 µM; 24 h
# HCC1569 [1] = experiment: cell number relative to DMSO (% of DMSO); higher = more cells (less growth inhibition / toxicity)
# Procedure, shortened: (§1)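 Cells were seeded at 800 per well in 384-well plates with RPMI containing 10% FBS; both HCC1569 and TDF lines were used. Compounds were added at 10 µM for 24 h at 37 °C, in triplicate, before fixation in 3.7% formaldehyde and staining with a rabbit anti-H1.0 antibody, an AlexaFluor 647 secondary and DAPI. H1.0 nuclear intensity or cell number is reported as percent of the plate control using the median of replicates, and HCC1569 values were smoothed for positional effects.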
# TDF [2] = experiment: as above
# Procedure, shortened: as §1
# TDF [3] = experiment: H1.0 immunofluorescence intensity relative to DMSO (% of DMSO); higher = stronger H1.0 induction, active = 120 or more
# Procedure, shortened: as §1
# HCC1569 [4] = experiment: H1.0 immunofluorescence intensity relative to DMSO (% of DMSO); higher = stronger H1.0 induction, active = 140 or more
# Procedure, shortened: as §1
# 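Throughout, for H1.0 immunofluorescence intensity relative to DMSO: TDF is a line of transformed human dermal fibroblasts of mesenchymal origin.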
# 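Throughout, for cell number relative to DMSO: TDF denotes transformed human dermal fibroblasts of mesenchymal origin.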
compound,measurement,setting,value
"CCC1Cc2cc(O)ccc2C2=C1c1ccc(O)cc1CC2CC [(R,R)-cis-Diethyl tetrahydro-2,8-chrysenediol]",cell number,HCC1569 [1],87.5
same,cell number,TDF [2],110
same,H1.0 immunofluorescence intensity,TDF [3],87.9 (inactive)
same,H1.0 immunofluorescence intensity,HCC1569 [4],107 (inactive)
"OB1OCc2cc(F)ccc21 [5-fluoro-2,1-benzoxaborol-1(3H)-ol]",cell number,HCC1569 [1],104
same,cell number,TDF [2],104
same,H1.0 immunofluorescence intensity,TDF [3],95.6 (inactive)
same,H1.0 immunofluorescence intensity,HCC1569 [4],98.5 (inactive)
O=C(NNC(=O)c1ccc(CNS(=O)(=O)c2ccc(F)c(Cl)c2)cc1)c1ccccc1,cell number,HCC1569 [1],103
same,cell number,TDF [2],113
same,H1.0 immunofluorescence intensity,TDF [3],95.9 (inactive)
same,H1.0 immunofluorescence intensity,HCC1569 [4],105 (inactive)
CCCCCCCCC=CCC=CCC=CCCCC(=O)NCCO [Mead ethanolamide],cell number,HCC1569 [1],104
same,cell number,TDF [2],95.8
same,H1.0 immunofluorescence intensity,TDF [3],108 (inactive)
same,H1.0 immunofluorescence intensity,HCC1569 [4],96.2 (inactive)
CS(=O)(=O)O.Cn1cc(C(F)(F)F)nc1-c1ccc(OCC(O)CNCCOc2ccc(O)c(C(N)=O)c2)cc1 (stereo not given),cell number,HCC1569 [1],97.2
same,cell number,TDF [2],92.5
same,H1.0 immunofluorescence intensity,TDF [3],94.5 (inactive)
same,H1.0 immunofluorescence intensity,HCC1569 [4],96.4 (inactive)
Cc1c(OCC(F)(F)F)ccnc1CS(=O)c1nc2ccccc2[nH]1 (stereo not given) [Lansoprazole],cell number,HCC1569 [1],96.3
same,cell number,TDF [2],108
same,H1.0 immunofluorescence intensity,TDF [3],90.1 (inactive)
same,H1.0 immunofluorescence intensity,HCC1569 [4],104 (inactive)
CC12C=CC(=O)C=C1CCC1C3CC(O)C(O)(C(=O)CO)C3(C)CC(O)C12F (stereo not given) [Triamcinolone],cell number,HCC1569 [1],97.5 ± 4.1
same,cell number,TDF [2],105 ± 9.9
same,H1.0 immunofluorescence intensity,TDF [3],86.8 (inactive)
same,H1.0 immunofluorescence intensity,HCC1569 [4],117 (inactive)
CCOC(=O)C1=C(C)NC(C)=C(C(=O)OCC)C1c1ccccc1C=CC(=O)OC(C)(C)C [Lacidipine],cell number,HCC1569 [1],93.2
same,cell number,TDF [2],93.4
same,H1.0 immunofluorescence intensity,TDF [3],98.1 (inactive)
same,H1.0 immunofluorescence intensity,HCC1569 [4],125 (inactive)
Nc1ncnc2c1ncn2C1OC(C(=O)NC2CC2)C(O)C1O (stereo not given) [5'-(N-Cyclopropyl)carboxamidoadenosine],cell number,HCC1569 [1],99.6
same,cell number,TDF [2],95.1
same,H1.0 immunofluorescence intensity,TDF [3],97.8 (inactive)
same,H1.0 immunofluorescence intensity,HCC1569 [4],93.6 (inactive)
CC(C)C(=O)c1c(C(C)C)nn2ccccc12 [Ibudilast],cell number,HCC1569 [1],101 ± 4.1
same,cell number,TDF [2],97.7 ± 1.3
same,H1.0 immunofluorescence intensity,TDF [3],93.1 (inactive)
same,H1.0 immunofluorescence intensity,HCC1569 [4],94.5 (inactive)
CCCOc1ccc2nc(NC(=O)OC)[nH]c2c1 [Oxibendazole],cell number,HCC1569 [1],62.8
same,cell number,TDF [2],9.31
same,H1.0 immunofluorescence intensity,TDF [3],157 (active)
same,H1.0 immunofluorescence intensity,HCC1569 [4],154 (active)
O=c1c(-c2ccc(F)cc2)c(-c2ccncc2)[nH]n1-c1ccc(Cl)cc1 [p38 MAP Kinase Inhibitor],cell number,HCC1569 [1],102
same,cell number,TDF [2],111
same,H1.0 immunofluorescence intensity,TDF [3],95.2 (inactive)
same,H1.0 immunofluorescence intensity,HCC1569 [4],110 (inactive)
CC(C)NCC(O)COc1cccc2ccccc12 (stereo not given) [Propranolol],cell number,HCC1569 [1],102
same,cell number,TDF [2],106
same,H1.0 immunofluorescence intensity,TDF [3],94.7 (inactive)
same,H1.0 immunofluorescence intensity,HCC1569 [4],108 (inactive)
Nc1nc(=O)c2ncn(COCCO)c2[nH]1 [Acyclovir],cell number,HCC1569 [1],98.8
same,cell number,TDF [2],104
same,H1.0 immunofluorescence intensity,TDF [3],90.2 (inactive)
same,H1.0 immunofluorescence intensity,HCC1569 [4],85.5 (inactive)
CCCCCN(C)CCC(O)(P(=O)(O)O)P(=O)(O)O [Ibandronate],cell number,HCC1569 [1],103
same,cell number,TDF [2],100
same,H1.0 immunofluorescence intensity,TDF [3],98.4 (inactive)
same,H1.0 immunofluorescence intensity,HCC1569 [4],97.2 (inactive)
CC(N)=O [Acetamide],cell number,HCC1569 [1],113
same,cell number,TDF [2],103
same,H1.0 immunofluorescence intensity,TDF [3],111 (inactive)
same,H1.0 immunofluorescence intensity,HCC1569 [4],106 (inactive)
Cl.O=C(O)C1=CCCNC1 [Guvacine hydrochloride],cell number,HCC1569 [1],97.8
same,cell number,TDF [2],99.1
same,H1.0 immunofluorescence intensity,TDF [3],103 (inactive)
same,H1.0 immunofluorescence intensity,HCC1569 [4],91.1 (inactive)
NC(N)=NCCCCN=C(N)N.O=S(=O)(O)O [Arcaine sulfate],cell number,HCC1569 [1],104
same,cell number,TDF [2],107
same,H1.0 immunofluorescence intensity,TDF [3],89 (inactive)
same,H1.0 immunofluorescence intensity,HCC1569 [4],92.3 (inactive)
CNC(=O)c1cc(Oc2ccc(NC(=O)Nc3ccc(Cl)c(C(F)(F)F)c3)cc2)ccn1 [Sorafenib],cell number,HCC1569 [1],45.9
same,cell number,TDF [2],21.5
same,H1.0 immunofluorescence intensity,TDF [3],108 (inactive)
same,H1.0 immunofluorescence intensity,HCC1569 [4],68.6 (inactive)
CC1(C)CCC(NC(=O)C(N)CCC(=O)O)CC1 (stereo not given),cell number,HCC1569 [1],103
same,cell number,TDF [2],111
same,H1.0 immunofluorescence intensity,TDF [3],85.3 (inactive)
same,H1.0 immunofluorescence intensity,HCC1569 [4],91.7 (inactive)
